From PubChem BioAssay (NCATS)
Values without a mark were called inactive. Inconclusive results are not listed. Activity calls are given as the source filed them. Unless noted, the call rests on the fitted dose curve; in most records, active means well fitted curve in either direction with a large enough effect (not every such curve was filed as active); inconclusive means small, poorly fitted or top-dose-only effect, or another doubt; inactive means flat fitted curve, though single readings scatter.

Tests used:
[1] = target: Lysosomal acid glucosylceramidase (Homo sapiens) (UniProt P04062); test: Glucocerebrosidase-p2 (AID 348; in the data active means potency below about 10 µM; further: potency means the concentration at half of the fitted maximal effect); conditions: purified GBA, blue fluorogenic substrate, 40 min
Sequence of Lysosomal acid glucosylceramidase (Homo sapiens) (P04062 whole entry, looked up): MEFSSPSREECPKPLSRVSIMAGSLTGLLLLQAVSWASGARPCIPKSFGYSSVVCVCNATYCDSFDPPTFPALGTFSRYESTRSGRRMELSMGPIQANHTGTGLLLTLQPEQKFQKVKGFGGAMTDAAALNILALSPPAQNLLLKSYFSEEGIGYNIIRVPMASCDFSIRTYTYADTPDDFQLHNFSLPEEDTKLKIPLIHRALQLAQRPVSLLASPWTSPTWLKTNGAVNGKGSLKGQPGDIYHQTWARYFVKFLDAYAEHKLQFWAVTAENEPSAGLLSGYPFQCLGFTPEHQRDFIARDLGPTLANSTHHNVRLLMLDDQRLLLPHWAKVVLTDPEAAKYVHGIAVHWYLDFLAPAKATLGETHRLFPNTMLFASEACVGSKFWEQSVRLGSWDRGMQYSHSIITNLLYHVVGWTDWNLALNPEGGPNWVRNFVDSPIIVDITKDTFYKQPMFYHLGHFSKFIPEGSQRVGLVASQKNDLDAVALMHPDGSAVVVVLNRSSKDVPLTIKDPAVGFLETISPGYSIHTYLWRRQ
Outline: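 Normal human glucocerebrosidase (0.2 nM) with blue fluorogenic substrate (80 uM final) in citrate/phosphate pH 5.9 with 10mM sodium taurocholate, 0.01% tween-20; 40 min RT, NaOH/glycine stop; fluorescence Ex 365/Em 440; AC50 from a titration from 0.6 nM upwards.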

[2] = AP1 Signaling Pathway (AID 357); conditions: ME-180 AP-1-bla reporter, EGF-induced, beta-lactamase ratio, 5 h; at 7.69 µM (top of the series) unless noted;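 further: ME-180 reporter cells stimulated with EGF at its EC50 level; on the % scale 0 is the no-effect control and ±100 the full control effect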
Outline: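 Beta-lactamase reporter under AP-1 response element, ME-180 background. Stimulus: EC50 EGF. Compound exposure 5 h, 37 °C. Detection: CCF4, 2.5 h RT, 460/530 nm. Values: AC50 from titration.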

[3] = target: Cytochrome P450 1A2 (Homo sapiens) (UniProt P05177); test: p450-cyp1a2 (AID 410; calls by dose curve; further: potency means the concentration at half of the fitted maximal effect;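 on activity change, negative = inhibition: -100% = full effect of reference inhibitor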); conditions: recombinant CYP1A2, luciferin-ME demethylation, luminescence; series mostly up to 11.4 µM
Sequence of Cytochrome P450 1A2 (Homo sapiens) (P05177 whole entry, looked up): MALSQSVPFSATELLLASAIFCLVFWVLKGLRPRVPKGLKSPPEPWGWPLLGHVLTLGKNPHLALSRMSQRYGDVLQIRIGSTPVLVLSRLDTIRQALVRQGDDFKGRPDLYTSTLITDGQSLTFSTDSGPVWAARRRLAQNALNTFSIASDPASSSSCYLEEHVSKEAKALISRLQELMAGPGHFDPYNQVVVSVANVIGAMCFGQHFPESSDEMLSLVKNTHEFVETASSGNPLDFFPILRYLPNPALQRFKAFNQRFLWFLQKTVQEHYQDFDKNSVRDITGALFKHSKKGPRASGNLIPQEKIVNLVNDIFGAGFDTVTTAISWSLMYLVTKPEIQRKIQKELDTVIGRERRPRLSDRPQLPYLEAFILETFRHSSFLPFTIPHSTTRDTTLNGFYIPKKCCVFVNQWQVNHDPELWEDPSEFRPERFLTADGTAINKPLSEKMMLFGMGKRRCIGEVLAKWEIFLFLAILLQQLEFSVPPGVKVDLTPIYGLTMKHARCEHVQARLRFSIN
Outline: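 O-Demethylation of luciferin 6' methyl ether by human CYP1A2 is monitored as luciferase luminescence. Substrate sits at Km (100uM); enzyme is 20nM. Values are scaled to 57 uM furafylline as maximal inhibition.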

[4] = NFAT Signaling Pathway (AID 444); conditions: Jurkat NFAT-bla M1, carbachol, beta-lactamase ratio, 5 h; at 7.69 µM (top of the series) unless noted;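 further: carbachol stimulus at about its EC50 of 1 µM final; on the % scale 0 is the no-effect control and ±100 the full control effect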
Outline: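 Jurkat cells with NFAT-driven β-lactamase reporter and co-expressed M1 receptor, stimulated with carbachol (final 1 uM, ~EC50), compound titration, 5 h at 37 °C. CCF4 loaded 1 h at RT; 460/530 nm ratio gave %activity and AC50.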

[5] = Stat Signaling Pathway (AID 446); conditions: ME-180 (cervical carcinoma) SIE beta-lactamase reporter, IL-6 stimulated, 5 h; at 7.69 µM (top of the series) unless noted;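 further: ME-180 cervical cancer cells given 40 pM IL-6 alongside compound; SIE-controlled beta-lactamase reporter measured as 460/530 nm FRET emission ratio; on the % scale 0 is the no-effect control and ±100 the full control effect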
Outline: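 Emission at 460 and 530 nm (excitation 405 nm) reports SIE-controlled beta-lactamase in ME-180 cells. Cells received compound with 40 pM IL-6 for 5 hrs at 37 C; data scaled between 300 pM IL-6 and 125 nM JAK-inhibitor controls.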

[6] = target: Glucocorticoid receptor (Homo sapiens) (UniProt P04150); test: GR-GFP Redistribution (AID 450;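 active means compounds whose dose series gives a full or clear partial fitted curve of increased nuclear translocation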; further: potency means the concentration at half of the fitted maximal effect); conditions: U2OS GR-GFP nuclear translocation, laser cytometry, 2 h
Sequence of Glucocorticoid receptor (Homo sapiens) (P04150 whole entry, looked up, the tested form may be a part): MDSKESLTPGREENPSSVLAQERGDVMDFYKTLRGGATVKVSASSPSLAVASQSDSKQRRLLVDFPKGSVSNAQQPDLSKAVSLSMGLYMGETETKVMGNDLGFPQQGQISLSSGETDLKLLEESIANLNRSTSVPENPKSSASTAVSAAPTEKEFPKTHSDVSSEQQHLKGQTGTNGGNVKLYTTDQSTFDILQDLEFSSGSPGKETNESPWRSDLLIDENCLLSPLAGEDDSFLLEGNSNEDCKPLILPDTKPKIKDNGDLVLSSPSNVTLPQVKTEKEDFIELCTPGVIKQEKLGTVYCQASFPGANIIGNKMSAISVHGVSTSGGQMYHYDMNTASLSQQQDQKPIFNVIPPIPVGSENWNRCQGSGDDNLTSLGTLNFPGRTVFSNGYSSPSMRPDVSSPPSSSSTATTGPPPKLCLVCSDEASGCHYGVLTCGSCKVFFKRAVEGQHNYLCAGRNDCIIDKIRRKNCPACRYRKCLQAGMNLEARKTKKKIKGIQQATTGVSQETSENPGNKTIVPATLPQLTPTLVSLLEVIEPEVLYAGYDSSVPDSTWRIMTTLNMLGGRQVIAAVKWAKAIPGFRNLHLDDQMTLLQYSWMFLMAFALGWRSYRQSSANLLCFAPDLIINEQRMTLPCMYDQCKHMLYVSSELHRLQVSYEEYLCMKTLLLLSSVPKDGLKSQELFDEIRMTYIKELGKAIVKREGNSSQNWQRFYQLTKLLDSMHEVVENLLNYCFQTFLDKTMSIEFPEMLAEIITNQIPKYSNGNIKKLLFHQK

[7] = target: Glucocorticoid receptor (Homo sapiens) (UniProt P04150); test: GR-EFC Redistribution (AID 451; calls by dose curve; further: potency means the concentration at half of the fitted maximal effect); conditions: CHO-K1 GR-EFC translocation, beta-gal luminescence, 2 h
Outline: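 CHO-K1 cells expressing nuclear EA and GR-ED fragments of b-gal; compounds titrated up to 46 uM final, 2 h at 37 C. GR nuclear translocation read as complemented b-gal luminescence after 1 h RT detection.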

[8] = target: Mitogen-activated protein kinase 10 (Mus musculus) (UniProt Q61831); test: JNK3 AlphaScreen Assay (AID 530); conditions: JNK3 lysate, c-Jun phosphorylation; series mostly up to 11.4 µM;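 further: kinase came from lysate of stimulated human HepG2 cells; signal reports phosphorylation of biotinylated GST-cJun 1-79 at Ser73 with 10 µM ATP; on the % scale 0 is the no-effect control and ±100 the full control effect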
Outline: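 Activity was read by AlphaScreen after JNK3-containing HepG2 lysate (cytokine pre-activated) phosphorylated biotinylated GST-cJun with 10 uM ATP at room temperature. Phospho-Ser73 cJun antibody with Protein-A acceptor beads provided detection.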

[9] = target: 3',5'-cyclic-AMP phosphodiesterase 4B (Homo sapiens) (UniProt Q07343); test: qHTS Assay for Inhibitors of PDE-IV (AID 607; active means well fitted activation curve with a large enough effect in the main read-out, with a control signal flat, not every such curve was filed as active; further: % of control where 0% means no effect); conditions: HEK293 ACTOne CNG channel cells, membrane potential fluorescence; series mostly up to 22.9 µM
Sequence of 3',5'-cyclic-AMP phosphodiesterase 4B (Homo sapiens) (Q07343 whole entry, looked up): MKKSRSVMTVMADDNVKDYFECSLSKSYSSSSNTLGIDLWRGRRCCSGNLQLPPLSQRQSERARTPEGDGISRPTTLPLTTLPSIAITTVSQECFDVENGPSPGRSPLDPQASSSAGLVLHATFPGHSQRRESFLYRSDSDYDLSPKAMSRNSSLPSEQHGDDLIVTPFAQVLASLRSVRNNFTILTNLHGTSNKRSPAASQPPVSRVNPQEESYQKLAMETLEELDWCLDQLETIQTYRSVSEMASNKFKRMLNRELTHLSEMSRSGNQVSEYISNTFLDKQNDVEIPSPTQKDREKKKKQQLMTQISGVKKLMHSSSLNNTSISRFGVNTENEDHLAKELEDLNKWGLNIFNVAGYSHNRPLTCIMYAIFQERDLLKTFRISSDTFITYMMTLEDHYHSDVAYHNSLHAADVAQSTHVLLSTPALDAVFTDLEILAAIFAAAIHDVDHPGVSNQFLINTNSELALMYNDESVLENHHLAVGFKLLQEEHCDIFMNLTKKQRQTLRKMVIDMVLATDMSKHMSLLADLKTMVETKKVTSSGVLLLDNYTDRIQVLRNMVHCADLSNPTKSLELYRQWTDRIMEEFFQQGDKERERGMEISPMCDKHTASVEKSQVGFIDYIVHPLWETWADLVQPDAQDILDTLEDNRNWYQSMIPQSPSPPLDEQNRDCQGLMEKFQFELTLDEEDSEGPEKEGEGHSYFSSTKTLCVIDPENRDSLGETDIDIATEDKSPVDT
Outline: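 The readout is membrane depolarisation from a cAMP-sensing CNG channel, detected with a potential dye at ex 535/em 590. Cells were HEK293-derived (endogenous PDE-IV) at 1000 cells/well, titrated up to 22.9 uM final.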

SMILES | Potency [1] [µM] | activity change, negative = inhibition [2] [%] | Potency [3] | activity change, negative = inhibition [4] [%] | activity, negative = inhibition [5] [%] | Potency [6] [µM] | Potency [7] [µM] | Potency [8] | Potency [9] | activity change, negative = inhibition [3]
O=C(O)c1cc(=O)[nH]c(SCc2ccccc2)n1 | > 11.4 | 12.1 | inactive | -27.5 | 0.79 | > 46 | > 9.22 | inactive | inactive | 
O=C1C=C(Nc2nc(C(=O)O)cc(=O)[nH]2)c2ccccc2C1=O | > 11.4 | -3.21 |  | 7.2 | 1.38 | > 46 | > 9.22 | inactive | inactive | -15.8% [at 2.29 µM]
CC(C)Cn1cnc2c(Sc3c([N+](=O)[O-])ncn3C)nc(N)nc21 | > 11.4 | -3.59 |  | -13.9 | 11.4 | > 46 | > 9.22 | inactive | inactive | 8.1% [at 2.29 µM]
N[C@@H](Cc1cccc([N+](=O)[O-])c1)C(=O)O | > 11.4 | -0.119 | inactive | 0.16 | 0.761 | > 46 | > 9.22 | inactive | inactive | 
CC(=O)Nc1ccc(S(=O)(=O)N=S(C)C)cc1 | > 11.4 | 4.76 |  | 3.98 | -3.32 | > 46 | > 9.22 | inactive | inactive | -15.9% [at 2.29 µM]
CC[C@@H](Nc1ncnc2nc[nH]c12)C(=O)O | > 11.4 | -11.2 | inactive | -4.99 | 0.774 | > 46 | > 9.22 | inactive | inactive | 
O=c1[nH]c(=S)[nH]c2c1CN(CCCN1CCOCC1)CN2 | > 11.4 | 3.35 |  | 4.33 | 4.09 | > 46 | > 9.22 | inactive | inactive | -13.5% [at 2.29 µM]
COC(=O)[C@@H]1[C@@H]2C[C@H]3c4[nH]c5ccccc5c4CCN3C[C@@H]2CC[C@@H]1OS(=O)(=O)O | > 11.4 | 1.46 |  | 3.3 | 12.7 | > 46 | > 9.22 | inactive | inactive | -10.3% [at 2.29 µM]
CCN(CCO)C[C@H]1CCC[C@H]2CCCC[C@@H]21 | > 11.4 | 16.9 | 5.01 µM (active) | 0.328 | 4.97 | > 46 | > 9.22 | inactive | inactive | 
CN(C)CCNS(=O)(=O)N(C)C | > 11.4 | -0.375 | inactive | 3.58 | 4.72 | > 46 | > 9.22 | inactive | inactive | 
Fc1cccc(F)c1C(Nc1nncs1)Nc1nncs1 | > 11.4 | 1.35 |  | 15.7 | 6.21 | > 46 | > 9.22 | inactive | inactive | 12.3% [at 2.29 µM]
COc1cc(C)cc(OC)c1/C=C\C(=O)O | > 11.4 | 12.4 | inactive | 8.76 | 7.32 | > 46 | > 9.22 | inactive | inactive | 
O=CN1CCN(C[C@H](O)CN2CCCCC2)CC1 | > 11.4 | 9 |  | -4.36 | 8.12 | > 46 | > 9.22 | inactive | inactive | -17.6% [at 2.29 µM]
NC(N)=N/N=C\c1ccc(O)c(C(=O)O)c1 | > 11.4 | 12.8 |  | 14.8 | -1.78 | > 46 | > 9.22 | inactive | inactive | -11.9% [at 2.29 µM]
NCCNc1ncnc2ccc(Cl)cc12 | 11.7 | 5.69 | 1 µM (active) | -9.27 | -14.9 | > 46 | > 9.22 | inactive | inactive | 
